40 compounds from the supplement of paper PMC7366291 can be followed below.

Counter-ions that a name gives are not always drawn. ± gives the standard deviation.

The assay has as its system Danio rerio Tg(wt1b:EGFP) embryo, pronephros. The assay can be described thus: glomerular separation, fold change vs DMSO control; higher = glomeruli further apart (abnormal). The settings on record: 25 µM; exposure: 24-48 hpf. An outline of the steps:
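Dechorionated Tg(wt1b:EGFP) zebrafish embryos were treated with 25 μM compound in 0.5% DMSO, in HEPES-buffered E3 with 0.003% PTU, from 24 to 48 hpf at 28.5°C. On maximum projections of dorsal pronephros images, 16 hand-placed reference points in Fiji gave distances and angles, and values more than 2 SD from the feature mean were left out. Results are fold changes over the mean of same-day DMSO-treated embryos.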
`CNCCC=C1c2ccccc2CCc2ccccc21` [Nortriptyline hydrochloride] registered a glomerular separation of 1.04 ± 0.35. `CCCc1cc(=O)[nH]c(=S)[nH]1` [Propylthiouracil]: the glomerular separation amounted to 0.81 ± 0.17. For `CN(C/C=C/c1ccccc1)Cc1cccc2ccccc12` [Naftifine hydrochloride], the glomerular separation is 1.03 ± 0.34.

Take `CN(C)CCC=C1c2ccccc2CCc2ccccc21` [Amitryptiline hydrochloride]: the glomerular separation came to 1.3 ± 0.62. For `O=C(NCCNCC(O)COc1ccc(O)cc1)N1CCOCC1` (stereo not given) [Xamoterol hemifumarate] the value was 1.01 ± 0.28. The compound `COC(=O)C1=C(C)NC(C)=C(C(=O)OCCN(C)Cc2ccccc2)C1c1cccc([N+](=O)[O-])c1` (stereo not given) [Nicardipine hydrochloride] registered a glomerular separation of 1.13 ± 0.73.

Consider `Oc1ccc(OCc2ccccc2)cc1` [Monobenzone], for which the glomerular separation came to 2.85 ± 1.3.

Compound `OC(CCN1CCCCC1)(c1ccccc1)c1ccccc1` [Pridinol methanesulfonate salt] gave a glomerular separation of 0.797 ± 0.22. As to `Cc1cccc(CN2CCN(C(c3ccccc3)c3ccc(Cl)cc3)CC2)c1` (stereo not given) [Meclozine dihydrochloride], the glomerular separation is 1.25 ± 0.33. For the compound `C[C@H](CS)C(=O)N1CCC[C@H]1C(=O)O` [Captopril], the glomerular separation is 1 ± 0.45. As for `CC[C@@H]1C(=O)OC[C@@H]1Cc1cncn1C` [Pilocarpine nitrate], the glomerular separation was 1.19 ± 0.19. For `CC(C)/N=c1\cc2n(-c3ccc(Cl)cc3)c3ccccc3nc-2cc1Nc1ccc(Cl)cc1` [Clofazimine] the value was 1.02 ± 0.29.

For the compound `COc1ccc(NS(=O)(=O)c2ccc(N)cc2)nn1` [Sulfamethoxypyridazine], the glomerular separation was determined as 0.681 ± 0.15. Compound `CCn1cc(C(=O)O)c(=O)c2ccc(C)nc21` [Nalidixic acid sodium salt] registered a glomerular separation of 1.31 ± 0.59. Under `COC1=CC(=O)C[C@@H](C)[C@]12Oc1c(Cl)c(OC)cc(OC)c1C2=O` [Griseofulvin] stands 0.952 ± 0.29; under `NS(=O)(=O)c1cc2c(cc1C(F)(F)F)NC(Cc1ccccc1)NS2(=O)=O` (stereo not given) [Bendroflumethiazide], 1.15 ± 0.68.

Compound `CC(C(=O)O)c1ccc(C(=O)c2ccccc2)s1` (stereo not given) [Tiaprofenic acid] came in with a glomerular separation of 1.58 ± 0.4. For the compound `CC(C)(C)NC(=O)[C@@H]1C[C@@H]2CCCC[C@@H]2CN1C[C@@H](O)[C@H](Cc1ccccc1)NC(=O)[C@H](CC(N)=O)NC(=O)c1ccc2ccccc2n1` [Saquinavir mesylate], the glomerular separation came to 1.08 ± 0.35. Consider `CC(C)(Oc1ccc(Cl)cc1)C(=O)O` [Clofibric acid], for which the glomerular separation was 1.17 ± 0.56. For `CCN(CC)CCCC(C)Nc1c2ccc(Cl)cc2nc2ccc(OC)cc12` (stereo not given) [Quinacrine dihydrochloride hydrate] the value was 0.766 ± 0.2. In turn, `O=C(O)CCc1nc(-c2ccccc2)c(-c2ccccc2)o1` [Oxaprozin] registered a glomerular separation of 4.33 ± 1.5. On to `CCCc1cc(C(N)=S)ccn1` [Prothionamide], for which the glomerular separation was determined as 0.957 ± 0.36. Under `C[C@]1(Cn2ccnn2)[C@H](C(=O)O)N2C(=O)C[C@H]2S1(=O)=O` [Tazobactam] stands 0.923 ± 0.63. `CC(=O)O[C@]1(C(C)=O)CC[C@H]2[C@@H]3C=C(Cl)C4=CC(=O)[C@@H]5C[C@@H]5[C@]4(C)[C@H]3CC[C@@]21C` [Cyproterone acetate] had a glomerular separation of 1.2 ± 0.46. For `C[C@]12C=CC(=O)C=C1CC[C@@H]1[C@@H]2[C@@H](O)C[C@@]2(C)[C@H]1CC[C@]2(O)C(=O)CO` [Prednisolone] the value was 1.36 ± 0.94; for `NS(=O)(=O)c1cc2c(cc1Cl)NC(CC1CCCC1)NS2(=O)=O` (stereo not given) [Cyclopenthiazide], 0.818 ± 0.23. For `CN1CCC(=C2c3ccccc3CC(=O)c3sccc32)CC1` [Ketotifen fumarate] the value was 0.991 ± 0.29; for `CCCCC1(COC(=O)CCC(=O)O)C(=O)N(c2ccccc2)N(c2ccccc2)C1=O` [Suxibuzone], 1.48 ± 0.71. For `COc1cc(OC)c(C(=O)CCCN2CCCC2)c(OC)c1` [Buflomedil hydrochloride] the value was 1.14 ± 0.33. Regarding `CCN(CC)CC#CCOC(=O)C(O)(c1ccccc1)C1CCCCC1` (stereo not given) [Oxybutynin chloride], the glomerular separation turned out to be 1.32 ± 0.54. Under `CC(=O)Oc1cc(C(C)C)c(OCCN(C)C)cc1C` [Moxisylyte hydrochoride] stands 0.853 ± 0.24; under `O=C(OCCOCCO)c1ccccc1Nc1cccc(C(F)(F)F)c1` [Etofenamate], 3.04 ± 0.95. Compound `COc1ccc(-c2ccc3cc(C(=O)O)ccc3c2)cc1C12CC3CC(CC(C3)C1)C2` [Adapalene] showed a glomerular separation of 0.97 ± 0.49. On to `Cc1cc(NC(=O)C2=C(O)c3ccccc3S(=O)(=O)N2C)no1` [Isoxicam], for which the glomerular separation came out at 1.19 ± 0.55. For `CNC1(C)C2CCC(C2)C1(C)C` (stereo not given) [Mecamylamine hydrochloride] the value was 1.09 ± 0.32. Take `CC(C)c1nc(CN(C)C(=O)N[C@H](C(=O)N[C@@H](Cc2ccccc2)C[C@H](O)[C@H](Cc2ccccc2)NC(=O)OCc2cncs2)C(C)C)cs1` [Ritonavir]: the glomerular separation amounted to 1.18 ± 0.61.

For `CN1CCN(c2c(F)cc3c(=O)c(C(=O)O)cn4c3c2SCC4)CC1` [Rufloxacin], the glomerular separation amounted to 0.835 ± 0.21. For `O=C(CCCCCCC(=O)Nc1ccccc1)NO` [Vorinostat] the value was 1.25 ± 0.51.

The compound `Cc1ccnc2c1NC(=O)c1cccnc1N2C1CC1` [Nevirapine] came in with a glomerular separation of 1.13 ± 0.48. In the case of `C[C@@H](O)[C@H]1C(=O)N2C(C(=O)O)=C(S[C@@H]3CN[C@H](C(=O)N(C)C)C3)[C@H](C)[C@H]12` [Meropenem], the glomerular separation is 1.03 ± 0.35.
